Measurements as given in PubChem BioAssay (NCI).
This is part of a sample that, as a whole, favours compounds with a hit. Of some 79,000 tested, about 15% had one in any assay. Values without a mark were called inactive. Activity calls are given as the source filed them. No stated cut-off is given here; in the data, active means growth inhibition above about 70%; inactive means the rest.

Experiment: NCI Yeast Anticancer Drug Screen. Data for the wt1 strain (AID 149);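 further: 0% = growth of vehicle-treated wt1 cultures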
Details: S. cerevisiae wt1 strain (SPY 50644) growth inhibition, stronger effect = higher value
Protocol: Growth inhibition of yeast strains with defined genetic alterations is measured as a screen for potential anti-cancer activity. Selected strains with alterations in DNA damage repair or cell cycle control were exposed to compounds and growth inhibition was measured relative to vehicle treated controls. The strain used in this assay is wt1

| Structure (SMILES) | growth inhibition (at 1.2 µM) [%] | growth inhibition (at 3.7 µM) [%] | growth inhibition (at 11.0 µM) | growth inhibition (at 33.0 µM) | growth inhibition (at 100.0 µM) |
| --- | --- | --- | --- | --- | --- |
| COC(=O)C1CCCCC1C(=O)Nc1ccccc1 (stereo not given) | -2 | -2 | 0% | -1% | 0% |
| O=C(NO)c1coc2ccccc2c1=O | 4 | -3 | -3% | -3% | 0% |
| O=S(=O)(c1cccc(C(F)(F)F)c1)N1c2ccccc2-n2cccc2C1c1cccnc1 (stereo not given) | -22 | -8 | 55% | 92% (active) | 89% (active) |
| CC(=O)N1C=Cc2c(c(C)c3c([nH]c4ccccc43)c2C)C1 | -7 | 28 | 82% (active) | 90% (active) | 92% (active) |
| O=C(Nc1cccs1)c1ccccc1 | -5 | -6 | -8% | -6% | 48% |
| O=C(O)c1ccccc1C(=O)OC1CCc2ccccc2C1 (stereo not given) | -5 | -7 | -80% | -1% | 27% |
| O=P(C(=S)Nc1c(Cl)cccc1Cl)(c1ccccc1)c1ccccc1 | 31 | 25 | 18% | 24% | 96% (active) |
| O=C1c2ccccc2C(=O)c2c(O)c(NCCNCCO)cc(O)c21 | 1 | -1 | 9% | 71% (active) | 83% (active) |
